According to ChEMBL document CHEMBL3988442, “University of Dundee, Small-Polar-MMV Screening Library” (2021):
Out of some 48,000 compounds screened, about 13,000 (27%) showed an effect of 50% or more. The list shows a part of the results.

tested on: Wolbachia pipientis; test: Anti-Wolbachia Cell-Based Screen; type: functional; design: scale not given: in the data most compounds retested in dose-response had high values; details: 5 µM

First: CCCNCC1(O)CCCN(Cc2cccc(C)c2)C1=O (configuration not stated)
Second: CCN(CCO)C(=O)C1CCC(=O)N(Cc2cccc(OC)c2)C1 (configuration not stated)
The “Percent Effect” value of the first is higher: 20.78% for the first, 4.416% for the second.

First: Nc1nc(CCC(=O)N2C[C@@H](CN3CCCC3)C[C@H](CO)C2)n[nH]1
Second: CCn1ncnc1C1CC(=O)NCc2nc(N3CCCC3)sc21 (configuration not stated)
The “Percent Effect” value of the first is lower: -12.43% for the first, 88.25% for the second.

First: Cc1ccc(C2CC(=O)NCc3nc(N)sc32)cc1C (configuration not stated)
Second: CCOc1cccc(C2CC(=O)NCc3nc(N)sc32)c1 (configuration not stated)
The “Percent Effect” value of the first is lower: 0.1432% for the first, 2.31% for the second.

Compared with `CCOc1cccc(C2CC(=O)NCc3nc(N(C)C)sc32)c1` (configuration not stated), `CCOc1cccc(C2CC(=O)NCc3nc(N4CCCC4)sc32)c1` (configuration not stated) is lower in “Percent Effect” value: 5.085% for the first, -6.785% for the second.

Compared with `CCCn1ncc(C2CC(=O)NCc3nc4sc(C)cn4c32)c1C` (configuration not stated), `CCn1ncnc1C1CC(=O)NCc2nc3ccccn3c21` (configuration not stated) is lower in “Percent Effect” value: 0.1811% for the first, -4.231% for the second.

First: CCn1ncnc1C1CC(=O)NCc2nc(N)sc21 (configuration not stated)
Second: CCn1ncnc1C1CC(=O)NCc2nc(N3CCOCC3)sc21 (configuration not stated)
The “Percent Effect” value of the first is lower: 74.2% for the first, 112.6% for the second.

Compared with `O=C1CCCc2[nH]c(=O)c(C(=O)N(CC3CCCCC3)C3CC3)cc21`, `O=c1oc(-c2ccc(F)cc2)nn1CN1CCN(C2CCCC2)CC1` is higher in “Percent Effect” value: -8.56% for the first, -7.879% for the second.

First: Cc1ccc(S(=O)(=O)N2CCOc3ccccc32)cc1C(N)=O
Second: CN(CC(=O)Nc1ccncc1)C1CCCN(c2cccnn2)C1 (configuration not stated)
The “Percent Effect” value of the first is lower: 5.411% for the first, 95.39% for the second.

First: CC(C)c1noc(CN(C)C(=O)c2ccccc2-c2nc[nH]n2)n1
Second: Cc1nc(CN2CCCC(N(C)CC(=O)Nc3cccnc3)C2)no1 (configuration not stated)
The “Percent Effect” value of the first is lower: -15.19% for the first, 13.61% for the second.

Compared with `CCN1CC2(CC1=O)CN(C(=O)NC(C)C)CCN(C(=O)NC(C)C)C2`, `CCN1CC2(CC1=O)CN(C(=O)NC(C)C)CCN(C(=O)C(C)C)C2` (configuration not stated) is higher in “Percent Effect” value: 115.2% for the first, 117.3% for the second.

Going from `CCN1CC2(CC1=O)CN(C(=O)NC)CCN(S(C)(=O)=O)C2` (configuration not stated) to `CCN1CC2(CC1=O)CN(C(C)=O)CCN(S(C)(=O)=O)C2` (configuration not stated), the “Percent Effect” value falls from 1.458% to -3.303%.

First: CC(C)NC(=O)N1CCN(C(=O)N(C)C)CC2(CC(=O)N(C)C2)C1 (configuration not stated)
Second: CNC(=O)N1CCN(C(=O)C(C)C)CC2(CC(=O)N(C)C2)C1 (configuration not stated)
The “Percent Effect” value of the first is higher: 11.38% for the first, -13.05% for the second.

First: CCS(=O)(=O)N1CCN(C(=O)NC(C)C)CC2(CC(=O)N(C)C2)C1 (configuration not stated)
Second: CC(C)NC(=O)N1CCN(S(=O)(=O)C2CC2)CC2(CC(=O)N(C)C2)C1 (configuration not stated)
The “Percent Effect” value of the first is higher: -2.042% for the first, -16.72% for the second.

Compared with `CCN1CC2(CC1=O)CN(C(=O)N(C)C)CCN(S(C)(=O)=O)C2` (configuration not stated), `CCN1CC2(CC1=O)CN(C(=O)C(C)C)CCN(S(C)(=O)=O)C2` (configuration not stated) is higher in “Percent Effect” value: -16.32% for the first, 4.611% for the second.

First: CCN1CC2(CC1=O)CN(C(=O)NC(C)C)CCN(S(C)(=O)=O)C2 (configuration not stated)
Second: CCN1CC2(CC1=O)CN(C(C)=O)CCN(C(=O)NC(C)C)C2 (configuration not stated)
The “Percent Effect” value of the first is lower: 100.8% for the first, 101.7% for the second.

Compared with `CCN1CC2(CC1=O)CN(C(=O)C(C)C)CCN(S(=O)(=O)CC)C2` (configuration not stated), `CCN1CC2(CC1=O)CN(C(C)=O)CCN(S(=O)(=O)CC)C2` (configuration not stated) is lower in “Percent Effect” value: 12.11% for the first, -5.362% for the second.

Compared with `CCN1CC2(CC1=O)CN(C(C)=O)CCN(C(=O)NC)C2` (configuration not stated), `CC(=O)N1CCN(Cn2nc(-c3ccc(F)cc3)oc2=O)CC1` is lower in “Percent Effect” value: 104.3% for the first, 6.471% for the second.

Going from `NC(=O)N1CCCN(CC(=O)NCCc2c(F)cccc2F)CC1` to `O=c1oc(-c2ccc(F)cc2)nn1CN1CCCCC1`, the “Percent Effect” value rises from -7.896% to 107.7%.

Compared with `Cc1nc[nH]c1CN1CCCn2nc(CN3CCC(F)(F)CC3)cc2C1`, `O=c1oc(-c2ccc(F)cc2)nn1CN1CCN(CC2CC2)CC1` is higher in “Percent Effect” value: 5.091% for the first, 89.16% for the second.

Going from `CCC1(CNCc2ncc[nH]2)CCCC1` to `CN(CC(=O)NC1(C#N)CCCC1)C1CCCN(c2cccnn2)C1` (configuration not stated), the “Percent Effect” value rises from -14.89% to 1.351%.

First: Cc1csc(NC(=O)CN(C)CC2CCCN2c2cccnn2)n1 (configuration not stated)
Second: Cc1nnc(NC(=O)CN(C)CC2CCCN2c2cccnn2)s1 (configuration not stated)
The “Percent Effect” value of the first is higher: 8.253% for the first, -3.874% for the second.

Compared with `CN(CC(=O)Nc1cccnc1)C1CCCN(c2cccnn2)C1` (configuration not stated), `Cc1nnc(NC(=O)CN(C)C2CCCN(c3cccnn3)C2)s1` (configuration not stated) is higher in “Percent Effect” value: 85.32% for the first, 131.3% for the second.

First: CN(CC(=O)NC1CCOCC1)C1CCCN(c2cccnn2)C1 (configuration not stated)
Second: CN(C)CC(=O)N1CC[C@H]2OCC[C@@]2(COCC2CC2)C1
The “Percent Effect” value of the first is higher: 137.1% for the first, -4.204% for the second.

First: COC(=O)C1CCCCN1C(=O)c1ccc(N(C)C)cc1F (configuration not stated)
Second: O=c1oc(-c2ccc(F)cc2)nn1CC1CCCCO1 (configuration not stated)
The “Percent Effect” value of the first is higher: -10.97% for the first, -16.49% for the second.

Going from `CC1CCN(Cn2nc(-c3ccc(F)cc3)oc2=O)CC1` to `O=c1oc(-c2ccc(F)cc2)nn1CN1CCSCC1`, the “Percent Effect” value rises from 4.807% to 92.99%.

First: O=c1oc(-c2ccc(F)cc2)nn1CC1CCOC1 (configuration not stated)
Second: O=c1oc(-c2ccc(F)cc2)nn1CCc1ccncc1
The “Percent Effect” value of the first is higher: -10.24% for the first, -21.89% for the second.
